About 2,200 (0.71%) of roughly 310,000 compounds showed an effect of 50% or more. Effects have a minus sign here. The entries come from a sample that favours strong results as a whole.
Target: human ether-à-go-go-related gene (hERG) potassium channel (human, UniProt Q12809)
Test: primary screen, population patch clamp on CHO cells stably expressing hERG; higher = less effect of the substance

human ether-à-go-go-related gene (hERG) potassium channel, sequence (Q12809 whole entry, looked up): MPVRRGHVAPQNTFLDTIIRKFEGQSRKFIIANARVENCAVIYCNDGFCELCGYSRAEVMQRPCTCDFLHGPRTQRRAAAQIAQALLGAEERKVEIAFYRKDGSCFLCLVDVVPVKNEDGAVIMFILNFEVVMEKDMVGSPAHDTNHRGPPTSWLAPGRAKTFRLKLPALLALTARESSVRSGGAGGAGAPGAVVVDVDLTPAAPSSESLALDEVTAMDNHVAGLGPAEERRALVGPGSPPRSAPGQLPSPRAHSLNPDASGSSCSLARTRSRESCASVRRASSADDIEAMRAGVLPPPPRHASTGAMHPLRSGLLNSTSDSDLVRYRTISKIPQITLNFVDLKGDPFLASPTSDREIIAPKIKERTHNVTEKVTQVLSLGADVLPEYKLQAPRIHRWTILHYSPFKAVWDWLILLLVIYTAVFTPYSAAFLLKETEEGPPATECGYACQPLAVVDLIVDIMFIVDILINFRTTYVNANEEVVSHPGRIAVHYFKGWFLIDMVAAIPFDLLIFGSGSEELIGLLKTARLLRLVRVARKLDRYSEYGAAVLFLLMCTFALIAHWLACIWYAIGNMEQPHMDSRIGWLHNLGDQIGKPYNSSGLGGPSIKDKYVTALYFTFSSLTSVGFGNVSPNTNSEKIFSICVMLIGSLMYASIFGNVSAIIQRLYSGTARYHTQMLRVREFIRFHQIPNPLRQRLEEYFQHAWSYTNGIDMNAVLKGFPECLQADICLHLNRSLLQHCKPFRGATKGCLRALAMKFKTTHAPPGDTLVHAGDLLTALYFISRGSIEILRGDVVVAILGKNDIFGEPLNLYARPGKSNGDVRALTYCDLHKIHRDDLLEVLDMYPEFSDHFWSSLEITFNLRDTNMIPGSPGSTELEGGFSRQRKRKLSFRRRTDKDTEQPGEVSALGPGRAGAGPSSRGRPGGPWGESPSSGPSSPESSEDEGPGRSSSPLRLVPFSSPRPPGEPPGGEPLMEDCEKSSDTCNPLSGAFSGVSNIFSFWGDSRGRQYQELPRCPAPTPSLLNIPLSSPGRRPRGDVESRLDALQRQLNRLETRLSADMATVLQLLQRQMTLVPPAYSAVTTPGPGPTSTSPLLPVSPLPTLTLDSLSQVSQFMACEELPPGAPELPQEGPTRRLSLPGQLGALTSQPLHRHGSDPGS

SMILES | hERG current change (%, negative = inhibition) at 1uM
COc1ccc(/C=N/NC(=O)c2ccc(C)cc2)cc1CN1CCN(c2ccc(F)cc2)CC1 | -27%
O=C(CNC(=O)/C(=C\c1ccc(Br)cc1)NC(=O)c1ccccc1)OCc1ccccc1 | -48%
O=C(c1cc(-c2ccncc2)nc2ccccc12)N1CCN(c2ccccn2)CC1 | -64%
COc1ccccc1CCNC(=O)C1CCN(c2nnc(C)c3c(C)n(-c4ccc(C)cc4)nc23)CC1 | 14.7%
Cc1ccc(C(OCC(O)CN2CCCCC2CO)c2ccccc2)cc1 (stereo not drawn) | -39.7%
CC[n+]1ccccc1/C=C/Nc1ccccc1.[I-] | -5.67%
CCOC(=O)c1c(C)[nH]c(C(=O)O)c1C | 11.5%
CC1(C)Cc2c(cnn2-c2ccc(F)cc2)C(NC(=O)CCn2cncn2)C1 (stereo not drawn) | -40.7%
Cc1[nH]nc(N)c1-c1ccc(Cl)cc1 | 3.97%
COc1ccc(OCC(O)Cn2c(=N)n(CCN3CCCCC3)c3ccccc32)cc1.Cl (stereo not drawn) | -51.2%
Cc1ccc(S(=O)(=O)N2CCN(c3ccccc3)CC2)cc1C(=O)NC1CCCCC1 | 10.8%
O=C(NCc1ccncc1)/C(=C/c1cccc([N+](=O)[O-])c1)NC(=O)c1ccccc1 | -31.2%
COc1ccc(C(=O)NCc2nnc(SCC(=O)NCc3ccco3)o2)cc1OC | 14.2%
Cc1cc(C)c2c(N)c(C(=O)NNC(=O)c3ccccc3)sc2n1 | 12.8%
Cc1cccc(OCC(=O)Nc2ccc3c(c2)nc(CCN2CCCCC2)n3C)c1 | -58.3%
COC(=O)c1ccccc1NC(=O)CN1CCN(Cc2ccccc2)CC1 | -69.6%
C=C(C)c1cccc(C(C)(C)NC(=O)NC2CC(C)(C)NC(C)(C)C2)c1 | 7.67%
N/C(=N\OC(=O)CC1CCCCC1)c1cccc([N+](=O)[O-])c1 | 13.7%
CCCCNC(=O)/C=C/c1cccs1 | 24.3%
COc1ccc(C(=O)NNC(=O)C(=O)NC2CCCCC2)cc1 | 4.11%
CCN(CC)CCSc1nnc2c3cc(C)ccc3n(Cc3ccccc3)c2n1 | -81.6%
CN(Cc1ccccc1)C(=O)c1nn2cccnc2c1Cl | 13.2%
COc1ccc(CCNC(=O)c2c(C)nc3ccccn23)cc1 | 4.94%
O=C(CSc1ccc(Cl)cc1)Nc1nnc(-c2ccco2)o1 | -1.41%
Cc1cccc(C)c1N(CC(=O)N1CCCC1)S(C)(=O)=O | 16.2%
Cc1ccccc1Nc1nc(N)nc(CN2CCN(Cc3ccc4c(c3)OCO4)CC2)n1 | -45.4%
C=CC[N+]1(CC=C)CCOCC1.[Br-] | 34.2%

SMILES | hERG current change (%, negative = inhibition) at 1uM
Clc1ccccc1CSc1nnc(-c2cccnc2)n1Cc1ccco1 | -14.2%
CCOc1ccccc1Nc1nc(N)nc(CN(C)C2CCCCC2)n1 | -54.3%
CCOC(=O)c1c(NC(=O)c2ccccc2C(=O)O)sc2c1CCC2 | 2.17%
COc1cccc(NC(=O)CN(C)C(=O)c2ccccc2Sc2ccccc2C#N)c1 | 8.02%
O=C(CCc1nnc(-c2ccccc2)o1)NCc1cc(F)ccc1F | 0.576%
CCOC(=O)c1cnc(-n2nc(C)cc2C)nc1Nc1ccc(O)cc1 | 14.2%
c1ccc2c(Nc3ccc4c(c3)OCCO4)c3c(nc2c1)CCCC3 | -83.5%
CCc1nc2ccc(C(=O)N3CCN(c4ccc([N+](=O)[O-])cc4)CC3)cc2nc1CC | -38.2%
CCN1CCN(c2nc(-c3ccccc3)nc3ccccc23)CC1 | -30.4%
Cc1ccc(/C=N/NC(=O)c2nnn(-c3nonc3N)c2CSc2ccccc2)cc1 | 11.4%
O=C1OCCC1Sc1nnc(-c2ccc3c(c2)OCO3)n1-c1ccccc1 (stereo not drawn) | 4.75%
COc1cc(Cl)nn(-c2ccccc2)c1=O | 13.3%
COc1cc(C2NC(=O)C(C#N)=C(Nc3cccc(C)c3)S2)ccc1O (stereo not drawn) | 18.5%
O=C(O)CCSc1nc2ccccc2n1Cc1ccccc1 | 13.1%
CC(C(=O)N1CCN(c2ccc([N+](=O)[O-])cc2)CC1)N1C(=O)C2CC=CCC2C1=O (stereo not drawn) | -50.2%
CC(=O)c1ccc2c(c1)OCCOCCOCCOCCO2 | -3.2%
COc1cc(CN2CCN(c3ccccc3F)CC2)cc(OC)c1O | 2.78%
COc1ccc(N(CC(=O)NC2CC3CCC2C3)S(=O)(=O)c2ccc(C)c([N+](=O)[O-])c2)cc1 (stereo not drawn) | 10.2%
CC(=O)c1ccc(N2CCN(CC(=O)Nc3ccccc3C(=O)NC3CC3)CC2)c(F)c1 | -5.91%
O=C(O)C(=O)O.O=C(c1ccccc1)c1ccc(OCC(O)CNCc2ccc(F)cc2)cc1 (stereo not drawn) | -0.143%
CCN(CC(=O)NCc1ccc(F)cc1)S(=O)(=O)c1ccc(C)cc1 | -13.7%
O=C(OCc1ccc([N+](=O)[O-])cc1)c1cc([N+](=O)[O-])ccc1N1CCOCC1 | -67.2%
COc1ccc(C2(C#N)CCC(=O)N2c2ccccc2)cc1 (stereo not drawn) | 8.4%
CCCc1ccc2c(N)c(C#N)sc2n1 | 1.34%
Cc1ccc(C)c(-n2c(SCC(=O)Nc3nonc3C)nnc2-c2ccoc2C)c1 | 9.3%
CCN(CC)C(=O)C1CCN(Cc2ccc(OCc3ccccc3)cc2)CC1.O=C(O)C(=O)O | -13.3%
COc1ccc(Cl)cc1S(=O)(=O)Oc1ccc(NC(C)=O)cc1 | -58.8%

From paper PMC4336329 (PLoS ONE, 2015)
